The values that follow come from the supplement of paper PMC10849652.

Targets with a hit are over-represented here; the source holds about 8,800 in all. About 0.5% of all pairs of compound and target were hits.

Chain of UniProt Q96CQ1 (Q96CQ1 whole entry, looked up): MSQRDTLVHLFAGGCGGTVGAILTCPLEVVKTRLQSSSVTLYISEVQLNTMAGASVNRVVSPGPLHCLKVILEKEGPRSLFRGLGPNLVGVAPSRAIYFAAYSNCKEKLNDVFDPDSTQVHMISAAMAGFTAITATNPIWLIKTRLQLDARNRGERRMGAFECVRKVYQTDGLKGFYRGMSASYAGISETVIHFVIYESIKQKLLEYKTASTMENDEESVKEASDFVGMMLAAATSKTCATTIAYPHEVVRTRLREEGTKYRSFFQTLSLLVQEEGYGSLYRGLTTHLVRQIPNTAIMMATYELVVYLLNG
Chain of UniProt Q9Y2D2 (Q9Y2D2 whole entry, looked up): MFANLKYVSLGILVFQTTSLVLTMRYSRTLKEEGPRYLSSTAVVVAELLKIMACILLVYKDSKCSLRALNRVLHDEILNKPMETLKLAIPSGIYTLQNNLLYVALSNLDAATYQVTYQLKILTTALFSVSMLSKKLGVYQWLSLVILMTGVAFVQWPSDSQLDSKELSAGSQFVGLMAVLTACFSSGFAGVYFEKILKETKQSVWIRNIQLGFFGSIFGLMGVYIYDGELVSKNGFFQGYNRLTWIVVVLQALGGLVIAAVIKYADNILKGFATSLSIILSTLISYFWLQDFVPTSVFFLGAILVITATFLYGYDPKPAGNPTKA
Chain of UniProt Q13309 (Q13309 whole entry, looked up): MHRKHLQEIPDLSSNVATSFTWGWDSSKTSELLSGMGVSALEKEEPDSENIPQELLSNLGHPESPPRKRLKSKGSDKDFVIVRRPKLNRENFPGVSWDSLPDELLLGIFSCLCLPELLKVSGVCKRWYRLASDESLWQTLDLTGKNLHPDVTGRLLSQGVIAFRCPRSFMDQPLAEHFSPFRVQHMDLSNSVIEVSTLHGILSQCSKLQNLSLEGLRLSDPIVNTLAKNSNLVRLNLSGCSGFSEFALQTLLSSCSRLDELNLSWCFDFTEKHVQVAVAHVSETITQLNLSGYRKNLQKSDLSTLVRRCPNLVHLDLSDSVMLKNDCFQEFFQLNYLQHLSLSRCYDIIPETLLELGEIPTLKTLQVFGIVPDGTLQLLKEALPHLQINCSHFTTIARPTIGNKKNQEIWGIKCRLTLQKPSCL
Chain of UniProt O00161 (O00161 whole entry, looked up): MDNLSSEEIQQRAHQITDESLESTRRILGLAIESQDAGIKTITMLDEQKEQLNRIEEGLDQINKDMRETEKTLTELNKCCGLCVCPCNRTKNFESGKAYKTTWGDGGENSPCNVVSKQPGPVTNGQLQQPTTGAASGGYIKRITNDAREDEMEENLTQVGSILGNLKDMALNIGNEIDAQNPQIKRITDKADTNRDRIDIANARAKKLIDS
Chain of UniProt Q9NP59 (Q9NP59 whole entry, looked up): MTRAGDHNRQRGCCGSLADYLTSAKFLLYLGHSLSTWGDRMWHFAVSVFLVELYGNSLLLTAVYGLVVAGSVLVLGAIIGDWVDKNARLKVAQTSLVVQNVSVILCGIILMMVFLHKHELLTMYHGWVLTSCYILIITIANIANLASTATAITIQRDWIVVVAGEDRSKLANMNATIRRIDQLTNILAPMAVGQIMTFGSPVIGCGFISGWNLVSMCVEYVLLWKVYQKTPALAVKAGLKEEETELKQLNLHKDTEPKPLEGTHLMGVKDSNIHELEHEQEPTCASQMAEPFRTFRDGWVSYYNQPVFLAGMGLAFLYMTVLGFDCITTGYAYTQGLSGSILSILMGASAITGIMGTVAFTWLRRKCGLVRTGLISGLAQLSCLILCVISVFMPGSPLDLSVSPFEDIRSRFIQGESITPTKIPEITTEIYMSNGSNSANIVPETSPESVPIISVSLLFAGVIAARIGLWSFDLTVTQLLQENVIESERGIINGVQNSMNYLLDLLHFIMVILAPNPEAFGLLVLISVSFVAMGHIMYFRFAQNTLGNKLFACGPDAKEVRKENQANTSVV
Chain of UniProt P49675 (P49675 whole entry, looked up): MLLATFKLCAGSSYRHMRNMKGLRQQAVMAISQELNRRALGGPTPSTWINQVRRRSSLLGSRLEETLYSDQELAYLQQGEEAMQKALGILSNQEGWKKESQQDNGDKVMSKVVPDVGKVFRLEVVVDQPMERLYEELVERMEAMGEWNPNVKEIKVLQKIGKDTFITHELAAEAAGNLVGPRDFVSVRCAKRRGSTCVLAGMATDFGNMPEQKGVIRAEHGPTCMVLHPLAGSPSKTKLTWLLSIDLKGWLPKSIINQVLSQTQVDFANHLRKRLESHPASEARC
Chain of UniProt O95391 (O95391 whole entry, looked up): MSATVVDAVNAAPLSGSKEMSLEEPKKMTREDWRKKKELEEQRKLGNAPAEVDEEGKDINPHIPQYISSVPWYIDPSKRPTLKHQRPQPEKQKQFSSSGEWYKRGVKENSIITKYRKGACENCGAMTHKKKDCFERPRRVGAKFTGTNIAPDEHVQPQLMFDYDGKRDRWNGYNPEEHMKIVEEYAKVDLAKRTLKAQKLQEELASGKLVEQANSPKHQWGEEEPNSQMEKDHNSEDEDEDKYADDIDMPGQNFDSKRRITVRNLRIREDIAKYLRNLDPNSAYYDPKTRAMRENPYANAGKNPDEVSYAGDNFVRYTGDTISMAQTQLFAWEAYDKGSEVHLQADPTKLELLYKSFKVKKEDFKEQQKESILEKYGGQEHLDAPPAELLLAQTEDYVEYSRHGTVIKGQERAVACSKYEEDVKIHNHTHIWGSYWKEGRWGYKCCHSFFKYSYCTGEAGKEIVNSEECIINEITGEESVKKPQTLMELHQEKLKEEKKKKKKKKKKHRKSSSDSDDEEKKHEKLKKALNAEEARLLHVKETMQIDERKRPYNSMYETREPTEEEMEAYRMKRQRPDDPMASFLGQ
Chain of UniProt Q15464 (Q15464 whole entry, looked up): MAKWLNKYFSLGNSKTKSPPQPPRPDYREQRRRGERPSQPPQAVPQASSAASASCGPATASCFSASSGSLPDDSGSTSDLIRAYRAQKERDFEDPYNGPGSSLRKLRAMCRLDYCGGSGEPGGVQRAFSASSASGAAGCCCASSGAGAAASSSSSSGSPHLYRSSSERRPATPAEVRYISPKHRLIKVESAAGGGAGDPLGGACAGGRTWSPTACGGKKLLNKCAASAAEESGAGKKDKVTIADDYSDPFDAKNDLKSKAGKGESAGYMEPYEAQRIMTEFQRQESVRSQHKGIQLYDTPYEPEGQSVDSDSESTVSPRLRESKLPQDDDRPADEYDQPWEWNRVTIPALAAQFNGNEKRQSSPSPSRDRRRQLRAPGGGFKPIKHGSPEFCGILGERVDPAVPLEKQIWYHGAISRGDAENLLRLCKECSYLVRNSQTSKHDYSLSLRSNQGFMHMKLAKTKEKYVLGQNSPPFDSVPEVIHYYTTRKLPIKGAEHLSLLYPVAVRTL
Chain of UniProt Q9Y2H1 (Q9Y2H1 whole entry, looked up): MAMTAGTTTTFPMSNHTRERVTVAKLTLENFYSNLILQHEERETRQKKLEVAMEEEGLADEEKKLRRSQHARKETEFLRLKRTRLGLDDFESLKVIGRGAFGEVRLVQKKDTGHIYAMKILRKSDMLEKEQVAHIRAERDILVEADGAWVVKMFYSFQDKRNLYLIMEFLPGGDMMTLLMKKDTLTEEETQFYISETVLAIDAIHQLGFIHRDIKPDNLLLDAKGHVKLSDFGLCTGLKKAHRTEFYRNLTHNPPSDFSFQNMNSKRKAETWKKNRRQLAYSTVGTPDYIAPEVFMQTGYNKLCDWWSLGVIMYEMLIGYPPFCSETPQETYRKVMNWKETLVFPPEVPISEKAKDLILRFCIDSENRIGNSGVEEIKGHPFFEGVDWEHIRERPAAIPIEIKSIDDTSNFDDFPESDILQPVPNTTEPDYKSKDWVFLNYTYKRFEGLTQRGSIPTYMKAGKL
Chain of UniProt B2RUZ4 (B2RUZ4 whole entry, looked up): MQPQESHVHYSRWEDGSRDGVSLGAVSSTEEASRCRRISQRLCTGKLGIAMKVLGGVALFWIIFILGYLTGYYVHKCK
Chain of UniProt O60906 (O60906 whole entry, looked up): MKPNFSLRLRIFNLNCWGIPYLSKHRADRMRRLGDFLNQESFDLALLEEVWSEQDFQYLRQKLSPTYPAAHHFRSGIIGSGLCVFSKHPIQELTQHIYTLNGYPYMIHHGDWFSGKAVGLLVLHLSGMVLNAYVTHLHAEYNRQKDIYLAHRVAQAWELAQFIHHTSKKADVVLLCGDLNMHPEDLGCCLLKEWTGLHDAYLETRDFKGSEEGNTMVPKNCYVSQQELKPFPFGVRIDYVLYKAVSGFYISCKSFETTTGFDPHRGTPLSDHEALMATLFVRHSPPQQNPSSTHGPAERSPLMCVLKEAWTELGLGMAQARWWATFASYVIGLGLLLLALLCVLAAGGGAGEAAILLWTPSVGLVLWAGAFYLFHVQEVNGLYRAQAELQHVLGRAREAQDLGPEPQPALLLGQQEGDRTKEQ
Chain of UniProt Q8IVJ1 (Q8IVJ1 whole entry, looked up): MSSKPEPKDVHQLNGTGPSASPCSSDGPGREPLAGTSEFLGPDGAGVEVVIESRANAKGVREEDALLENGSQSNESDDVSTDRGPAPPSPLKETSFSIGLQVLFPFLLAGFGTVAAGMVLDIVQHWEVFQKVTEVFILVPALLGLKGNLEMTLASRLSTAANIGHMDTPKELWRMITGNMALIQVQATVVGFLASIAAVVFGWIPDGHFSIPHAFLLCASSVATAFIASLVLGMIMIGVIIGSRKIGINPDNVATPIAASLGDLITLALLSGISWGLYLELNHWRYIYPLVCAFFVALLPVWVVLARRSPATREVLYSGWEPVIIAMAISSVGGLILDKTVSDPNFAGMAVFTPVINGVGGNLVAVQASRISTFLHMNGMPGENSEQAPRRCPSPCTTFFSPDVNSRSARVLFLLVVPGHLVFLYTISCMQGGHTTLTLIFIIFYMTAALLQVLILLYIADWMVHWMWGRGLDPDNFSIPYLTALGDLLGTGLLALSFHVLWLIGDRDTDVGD
Chain of UniProt Q15544 (Q15544 whole entry, looked up): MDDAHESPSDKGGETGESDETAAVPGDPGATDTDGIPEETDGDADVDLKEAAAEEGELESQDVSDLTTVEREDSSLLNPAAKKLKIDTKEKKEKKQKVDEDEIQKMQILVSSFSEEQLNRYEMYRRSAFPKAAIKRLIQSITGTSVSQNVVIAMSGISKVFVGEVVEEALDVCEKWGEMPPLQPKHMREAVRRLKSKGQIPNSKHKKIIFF

Compound in the first test: CNC(=O)C1=CC=CC=C1NC2=NC(=NC=C2Cl)NC3=C(C=C(C=C3)N4CCOCC4)OC
Nature of the test: log2 fold change, soluble protein after heating vs DMSO (PISA); higher = thermal stabilisation; K562 lysate, 10 uM; active = over 0.2 and 3.5 SD of the protein, either way, in both replicates (recomputed). The method, boiled down:
(§1)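 Log-two fold change in thermal stability relative to solvent controls is reported from duplicates. For each sample, crude K562 extract from dounce-homogenised pellets in PBS pH 7.4 with 1 mM MgCl2, at 1 mg/mL protein, was treated with 10 μM compound for 30 min. Aliquots heated for 3 min across 48°C-58°C were pooled, brought to 0.5% NP-40 at 4°C and cleared at 21,000xg for 90 min. The supernatant was quantified by TMTpro 16plex LC-MS/MS with channel sums equalised.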
As for SKP2 (UniProt Q13309), the log2 fold change was 0.044 (inactive).

SRC isoform 2 (UniProt P12931): the log2 fold change is 0.118 (inactive).

In the case of SLC12A6 isoform 2 (UniProt Q9UHW9), the log2 fold change is -0.149 (inactive).

As for SNAP23 isoform 2 (UniProt O00161), the log2 fold change is 0.029 (inactive).

Turning to SMARCA4 isoform 4 (UniProt P51532), the log2 fold change is -0.008 (inactive).

Take SZT2 (UniProt Q5T011): the log2 fold change is -0.002 (inactive).

Turning to STAR (UniProt P49675), the log2 fold change was 0.073 (inactive).

In the case of STK38L (UniProt Q9Y2H1), the log2 fold change was 0.647 (active).

As to SHB (UniProt Q15464), the log2 fold change is 0.169 (inactive).

As for SNAPC2 (UniProt Q13487), the log2 fold change was -0.005 (inactive).

For the target STAU1 isoform 3 (UniProt O95793), the log2 fold change was -0.044 (inactive).

As to SMIM1 (UniProt B2RUZ4), the log2 fold change was 0.097 (inactive).

With SNRPD2 (UniProt K7EJB5), the log2 fold change is -0.057 (inactive).

As to SLU7 (UniProt O95391), the log2 fold change was -0.065 (inactive).

On to SLC25A36 (UniProt Q96CQ1), for which the log2 fold change was 0.048 (inactive).

Consider SMPD2 (UniProt O60906), for which the log2 fold change is -0.787 (inactive).

Consider SLC40A1 (UniProt Q9NP59), for which the log2 fold change is -0.05 (inactive).

With SLC41A1 (UniProt Q8IVJ1), the log2 fold change was 0.043 (inactive).

STK17B (UniProt O94768): the log2 fold change was 0.082 (inactive).

In the case of SLC39A13 (UniProt Q96H72), the log2 fold change was -0.058 (inactive).

As to SIX5 (UniProt Q8N196), the log2 fold change was 0.015 (inactive).

As to SLC35A3 isoform 2 (UniProt Q9Y2D2), the log2 fold change was 0.016 (inactive).

Compound in the next test: CNC(=O)c1ccc(Nc2ncc(C(F)(F)F)c(NCc3nccnc3N(C)S(C)(=O)=O)n2)cc1 [defactinib]
The description is as above. The method, boiled down: as §1
Take SKP2 (UniProt Q13309): the log2 fold change is 0.189 (inactive).

As for SNAP23 isoform 2 (UniProt O00161), the log2 fold change was -0.118 (inactive).

Regarding SPAG1 (UniProt Q07617), the log2 fold change was -0.014 (inactive).

As to STAR (UniProt P49675), the log2 fold change was 0.034 (inactive).

For SIN3B (UniProt O75182), the log2 fold change is 0.185 (inactive).

Consider TAF11 (UniProt Q15544), for which the log2 fold change is -0.151 (inactive).

Regarding SNRPD2 (UniProt K7EJB5), the log2 fold change was -0.074 (inactive).

Consider SLU7 (UniProt O95391), for which the log2 fold change was 0.016 (inactive).

Consider SLC25A36 (UniProt Q96CQ1), for which the log2 fold change is 0.068 (inactive).

Turning to TARDBP (UniProt K7EN94), the log2 fold change is -0.197 (inactive).

Turning to SLC40A1 (UniProt Q9NP59), the log2 fold change was 0.087 (inactive).

For the target SLC35A3 isoform 2 (UniProt Q9Y2D2), the log2 fold change was 0.069 (inactive).
